Several values for one entry are separate records, joined by “and”; a condition that tells them apart may be missing. Equal values may be shown once. The panel holds about 79,000 compounds, 15% with a hit somewhere; the sample as a whole holds those more often. Activity calls are given as the source filed them. Rule as the data show it: active = growth inhibition above about 70%; inactive = the rest.
Columns and labels:
[1] = NCI Yeast Anticancer Drug Screen. Data for the rad50 strain (AID 155);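 also: 0% = growth of vehicle-only cultures of the same strain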; details: S. cerevisiae rad50 strain growth inhibition; at 50.0 µM; active compounds read high
How it was run: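 Growth of the mutant yeast was measured after compound exposure and referenced to vehicle-treated cultures.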

[2] = NCI Yeast Anticancer Drug Screen. Data for the mec2-1 strain (AID 157); details: S. cerevisiae mec2-1 strain, at 50.0 µM, active compounds read high
How it was run: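 Cells of the genetically defined mec2-1 yeast strain are incubated with test compound. Inhibition of growth is calculated against vehicle-treated controls.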

[3] = NCI Yeast Anticancer Drug Screen. Data for the sgs1 mgt1 strain (AID 161);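 also: 0% = growth of cultures given vehicle only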; details: S. cerevisiae sgs1 mgt1 strain, at 50.0 µM, active compounds read high
How it was run: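 Read-out: growth inhibition vs vehicle controls. Cells: mutant yeast strain deficient in DNA damage repair.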

[4] = NCI Yeast Anticancer Drug Screen. Data for the cln2 rad14 strain (AID 165);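 also: 0% = growth equal to vehicle treated cultures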; details: S. cerevisiae cln2 rad14 strain, at 50.0 µM, active compounds read high
How it was run: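 The screen exposed genetically defined yeast (cln2 rad14) to test compounds and scored growth inhibition relative to vehicle-treated controls.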

[5] = NCI Yeast Anticancer Drug Screen. Data for the bub3 strain (AID 167); details: S. cerevisiae bub3 mutant strain, at 50.0 µM, active compounds read high
How it was run: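 Whole-cell yeast assay. The mutant strain was incubated with compounds, and growth inhibition was determined by comparison with vehicle-treated cells.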

[6] = NCI Yeast Anticancer Drug Screen. Data for the mlh1 rad18 strain (AID 175); details: S. cerevisiae mlh1 rad18 strain growth inhibition; at 50.0 µM; active compounds read high
How it was run: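 Compound-treated yeast growth, normalised to vehicle controls. Strain bears defined DNA repair mutations.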

Measured: growth inhibition

CC1CN1P1(N2CC2C)=NP(N2CC2C)(N2CC2C)=NP(N2CC2C)(N2CC2C)=N1 (stereo unspecified)
inactive: [1] -2.45% | [2] 1.3% | [3] 2.75% | [4] 15.7% | [5] -2.2% | [6] 5.5%

O=C1NC(=O)C(c2ccsc2)C(=O)N1
inactive: [1] -20.6% | [2] -2.25% | [3] -30.4% | [4] -40.5% | [5] 7.5% | [6] 1.45%

CC(Cl)CC(=O)OCC1CCCN2CCCCC12 (stereo unspecified)
inactive: [1] 55.1% | [2] 33.3% | [3] 23.6% | [4] 41.8% | [5] 45.4% | [6] 39.5%

O=C1C(=O)c2ccccc2-c2ccccc21
inactive: [1] 36.6% and 34.6% | [2] 31.1% and 18.2% | [3] 32.8% and 25.5% | [4] -6.65% and -35.9% | [5] 25.9% and 30.6% | [6] 5.35% and 9.6%

COP(=O)(O)NC(C)=O
inactive: [1] 13.7% | [2] -23.9% | [3] 8.85% | [4] -64.5% | [5] 9.45% | [6] -8.4%

O=C(Cc1ccccc1)OCCBr
inactive: [1] -8.95% | [2] 4.65% | [3] 0.95% | [4] 15.1% | [5] -16.2% | [6] -2.05%

CN1CC(NC(=O)N(CCCl)N=O)CC2c3cccc4c3c(cn4N=O)CC21 (stereo unspecified)
inactive: [1] 17.8% | [2] 10.6% | [3] 21.4% | [4] 18.6% | [5] -3.7% | [6] 52.1%

Cc1cc(N(CCCl)CCCl)ccc1C1N(Cc2ccc(N(C)C)cc2)CCN1Cc1ccc(N(C)C)cc1
inactive: [1] 13.5% | [2] 1.55% | [3] 16.4% | [4] -3.4% | [5] 1.6% | [6] 18.6%

O=[N+]([O-])c1ccc(/C=C/C=C\c2ccc(S(=O)(=O)F)cc2Cl)cc1
inactive: [1] 2.55% | [2] 25.2% | [3] 16% | [4] 1.85% | [5] 10.2% | [6] 16.3%

c1ccc2c(c1)CC1OCN3CN(COC4Cc5ccccc5CC43)C1C2 (stereo unspecified)
inactive: [1] 0.75% | [2] -4.7% | [3] 1.2% | [4] -5.9% | [5] -1.45% | [6] -7.15%

Cc1cc(N(C)CCCl)ccc1N=Nc1ccccc1C(=O)O
inactive: [1] 36.5% | [2] 10.8% | [3] 36.8% | [4] 6% | [5] 23.4% | [6] 18.8%

O=C(Nc1ccccc1)C(Cl)(Cl)Cl
inactive: [1] -10.1% | [2] -25.8% | [3] 11.1% | [4] -10.2% | [5] -9.8% | [6] 19.8%

O=[N+]([O-])c1cc(Cl)ccc1Cl
inactive: [1] 11.6% and 28.9% | [2] 4.4% and -26.1% | [3] 4.75% and -10.9% | [4] 3.95% and -47.9% | [5] -6.85% and -12.7% | [6] 0.35% and -8.7%

CCC(C)CC(C)N (stereo unspecified)
inactive: [1] 0.6% | [2] 2.7% | [3] 14.5% | [4] 2.65% | [5] -2.45% | [6] 9.15%

CN1CCC23CC=CCC2C1Cc1ccc([N+](=O)[O-])cc13 (stereo unspecified)
inactive: [1] -4.15% | [2] 11.3% | [3] 7.25% | [4] -3.15% | [5] 2.4% | [6] 35%

CC(C)N([P-]C(=O)[P-]N(C(C)C)C(C)C)C(C)C.[C-]#[O+].[C-]#[O+].[C-]#[O+].[C-]#[O+].[C-]#[O+].[C-]#[O+].[Fe].[Fe] (stereo unspecified)
inactive: [1] 3.4% | [2] 0.15% | [3] 3.55% | [4] 11.3% | [5] 2.3% | [6] -0.9%

CC(C)[CH2][Sn]([CH2]C(C)C)([CH2]C(C)C)[C](C)(C)C
active: [1] 99.3% | [2] 99.7% | [3] 99.5% | [4] 99.2% | [5] 99.4% | [6] 99.5%

[C-]#[O+].[C-]#[O+].[C-]#[O+].[Mo].c1ccc([PH+](CC[As](c2ccccc2)c2ccccc2)CC[As](c2ccccc2)c2ccccc2)cc1
inactive: [1] 11.4% | [2] 9.45% | [3] 21.1% | [4] 19.2% | [5] 6.7% | [6] 28.9%

COC1OC2COc3ccccc3OC2C(N=C(N)N[N+](=O)[O-])C1OS (stereo unspecified)
inactive: [1] -0.8% | [2] -7.55% | [3] 2.15% | [4] -24.7% | [5] -3.15% | [6] 11.3%

NC(=O)OCC(O)c1ccccc1 (stereo unspecified)
inactive: [1] -11.6% | [2] 10% | [3] -22.6% | [4] -27.8% | [5] -19.9% | [6] 2.2%

CC1(C)SC2C(NC(=O)Cc3ccccc3)C(=O)N2C1C(=O)O (stereo unspecified) (tested in a mixture with another compound)
inactive: [1] 2.2% | [2] 0.85% | [3] 13.5% | [4] -2.3% | [5] -12.3% | [6] -11.7%

CC1C(c2ccccc2)OCCN1C (stereo unspecified)
inactive: [1] -26.4% | [2] -12.9% | [3] -23.7% | [4] -7.5% | [5] -16.4% | [6] -32.2%

CC1([N+](=O)[O-])COP(=O)(NCC2CCCO2)OC1 (stereo unspecified)
inactive: [1] 4.8% | [2] -23.9% | [3] -2.9% | [4] -4.1% | [5] 0.35% | [6] 3.95%

CC(=O)C1(c2ccccc2)CCCN(C)CC1 (stereo unspecified)
inactive: [1] -7.8% | [2] -8.95% | [3] 8.2% | [4] 1.35% | [5] 3.45% | [6] -3.45%

CC[N+]1(CC)CC[N+](CC)(CC)CC1
inactive: [1] 22.9% | [2] -49% | [3] 25.8% | [4] -9.05% | [5] -0.9% | [6] 16.4%

O=C(COc1ccc(Cl)c(Cl)c1)Nc1ccc[n+](Cc2ccc(S(=O)(=O)F)cc2Cl)c1
inactive: [1] 52.5% | [2] 27.9% | [3] 17.6% | [4] 58.2% | [5] 4% | [6] 8.5%

c1ccc(CN2CCNCC2)cc1
inactive: [1] -8.35% | [2] -14.4% | [3] 1.9% | [4] -14.1% | [5] 4.9% | [6] -9.7%

COc1ccc(/C=C/c2cc(OC)c3c(c2)OCO3)cc1O
inactive: [1] 4.4% | [2] 5.45% | [3] -9.55% | [4] 0.9% | [5] 1.7% | [6] -7.75%

CCC(=O)C(c1ccccc1)(c1ccccc1)C(C)CN1CCCCCCC1 (stereo unspecified)
inactive: [1] 30.3% | [2] 12.1% | [3] 10.8% | [4] 1.9% | [5] 10.8% | [6] 35.4%

Cc1c(O)c(O)c(C)c(CCN)c1O
inactive: [1] 15.4% | [2] 19.8% | [3] 22.1% | [4] -26.8% | [5] 25.1% | [6] 27.9%

C[N+](C)(C)NP(=O)(N[N+](C)(C)C)c1ccccc1
inactive: [1] 3.2% | [2] -8.15% | [3] -19.3% | [4] 11.6% | [5] 1.95% | [6] -11.1%

CC[C@H]1CN2CCc3c([nH]c4ccccc34)[C@@H]2C[C@@H]1/C(=C\OC)C(=O)OC
inactive: [1] 8.45% | [2] 3.8% | [3] 18.6% | [4] 9.35% | [5] 21.6% | [6] 0.65%

C(=NC1CCCCC1)c1c[nH]c2ccccc12
inactive: [1] -24.9% | [2] -39.6% | [3] -5.05% | [4] 4.7% | [5] -27.5% | [6] -17.8%

[N-]=[N+]=CC(=O)OCC(N)C(=O)O (stereo unspecified)
inactive: [1] 4.5% | [2] -12.8% | [3] -5.35% | [4] 14.1% | [5] -6.7% | [6] -0.6%

CN1CCc2cc3c(cc2C1)OCO3
inactive: [1] -22.9% and -14.8% | [2] 2.5% and -16.9% | [3] -12.9% and 8.55% | [4] -22.6% and 7.65% | [5] -5.85% and 2.45% | [6] -17.9% and 28.6%

CCCCCCCCCCCOP(=O)(OCC)OCC
active: [1] 99.5% | [2] 99.8% | [3] 99.8% | [4] 99.5% | [5] 99.7% | [6] 99.7%

OC(c1ccccc1)C1CCCCN1 (stereo unspecified)
inactive: [1] -7.95% | [2] -7.2% | [3] 9.8% | [4] -12.3% | [5] 11.2% | [6] -17.6%

CC(=O)CC(C)=O.CC(=O)CC(C)=O.[Ni]
inactive: [1] -39% | [2] -31.4% | [3] -1.1% | [4] 31.1% | [5] -6.35% | [6] -25.4%

CC(C)C(CC[C@@H](C)C1CC[C@@]2(C)C3=C(CC[C@]12C)[C@@]1(C)CC[C@H](O)C(C)(C)[C@@H]1CC3)S[As](C)C (stereo partly specified)
inactive: [1] 40.4% | [2] -0.5% | [3] 26.7% | [4] 31.6% | [5] -4.35% | [6] 32.8%

CCOc1ccc(OCC)c(C(O)C(C)NC(C)C)c1 (stereo unspecified)
inactive: [1] -0.55% | [2] 9.1% | [3] 6% | [4] 0.1% | [5] -3.6% | [6] -10.2%

CCCCC1(C(C)C)C(=O)NC(=O)N(C)C1=O (stereo unspecified)
inactive: [1] -5.55% | [2] 8.9% | [3] 5.15% | [4] -12.7% | [5] 5.75% | [6] 5.3%

ClCC1CCN(CCc2ccccc2)CC1
inactive: [1] -5.5% | [2] 13.8% | [3] 8.65% | [4] -36.6% | [5] -17.8% | [6] 9.65%

CCN1C(=O)C(=C/C=C/c2ccc([N+](=O)[O-])cc2)C(=O)N(CC)C1=S
inactive: [1] 8.55% | [2] 9.95% | [3] 19.1% | [4] 19.9% | [5] 18.6% | [6] 18.1%

COc1ccc(CC2C3=C(CCCC3)CCN2C)cc1 (stereo unspecified)
inactive: [1] 45.2% | [2] 21.9% | [3] 28.6% | [4] 21.8% | [5] 17.6% | [6] -25.8%

Cc1cccc[c]1[Sb](=[O])([OH])[OH]
inactive: [1] 6.6% | [2] -10.2% | [3] -15.9% | [4] -7.35% | [5] -17.2% | [6] -2.7%

S=P(Nc1ccccc1Cl)(Nc1ccccc1Cl)c1ccccc1
inactive: [1] 30.3% | [2] 25.8% | [3] 39.9% | [4] 37.9% | [5] 39.4% | [6] 21%
